Reference: PubChem BioAssay (Tox21)
Records with an inconclusive call do not appear. Calls of active or inactive are those of the source. Unless noted, the call rests on the fitted dose curve; in most records, active means well fitted curve in the direction sought with a large enough effect in the repeat runs; inconclusive means weak or mixed curves; inactive means no such curve, though single readings can be large; an effect the other way counts as inactive or inconclusive.

Experiments:
[1] = qHTS assay to identify small molecule antagonists of the retinoid acid receptor (RAR) signaling pathway - cell viability counter screen (AID 1159551); further: nearly all actives have a fitted effect of over 35% in size
Outline: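 ATP-based viability, C3RL4 cells, 6 h at 37 C with 1 uM final retinol co-added after compound; luminescence read 30 min post CellTiter-Glo, RT.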

[2] = qHTS assay to identify small molecule antagonists of the retinoic acid receptor (RAR) signaling pathway (AID 1159552; further: nearly all actives have a fitted effect of over 50% in size)
Outline: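 Cells of the C3RL4 line were seeded, incubated overnight, then dosed with compounds in DMSO followed immediately by retinol (1 uM final). Six hours later luciferase detection reagent went in; signal was measured after 30 min at RT.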

[3] = qHTS assay to identify small molecule agonists of the retinoic acid receptor (RAR) signaling pathway (AID 1159553)
Outline: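 Quantitative high-throughput format: the Tox21 10K library was tested on C3RL4 RARE-luciferase cells for 6 hr at 37 C and 5% CO2, with luminescence measured after a 30 min room-temperature reagent step.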

[4] = qHTS assay to identify small molecule antagonists of the estrogen related receptor (ERR) signaling pathway from Tox21 library - cell viability counter screen (AID 1224834); further: nearly all actives have a fitted effect of over 30% in size
Outline: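 Compounds in DMSO were pinned onto ERR cells that had been incubated for 6 h, and the plates were held at 37 C for 17.5 h. CellTiter-Fluor reagent was then added and fluorescence was measured after 30 min.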

[5] = target: Luciferin 4-monooxygenase (Photinus pyralis) (UniProt P08659); test: qHTS assay to identify small molecule inhibitors of firefly luciferase (AID 1224835); further: nearly all actives have a fitted effect of over 25% in size
Outline: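 Inhibition of purified Photinus luciferase is measured by luminescence. Substrate levels (D-luciferin, ATP) sit at their KM values. Each compound is tested in a concentration series.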

[6] = qHTS assay to identify small molecule agonists of the constitutive androstane receptor (CAR) signaling pathway - cell viability counter screen (AID 1224836); further: nearly all actives have a fitted effect of over 45% in size
Outline: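 HepG2-CYP2B6-hCAR, 2500 cells/well, 4 h pre-incubation; cpd 15 conc + PK11195 0.75 uM final; 23 h, 37 C/5% CO2; CellTiter-Fluor, fluorescence.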

[7] = target: Nuclear receptor subfamily 1 group I member 3 (Homo sapiens) (UniProt Q14994); test: qHTS assay to identify small molecule antagonists of the constitutive androstane receptor (CAR) signaling pathway (AID 1224838);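 further: HepG2 cells stably expressing hCAR with CYP2B6 luciferase reporter stimulated by CITCO; nearly all actives have a fitted effect of over 40% in size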
Outline: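 Luminescence from a CYP2B6-2.2kb promoter reporter in hCAR-expressing HepG2 cells reflects CAR signaling. Cells received compounds at 15 concentrations and 50 nM CITCO (final), then incubated 24 h at 37 C/5% CO2.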

[8] = target: Nuclear receptor subfamily 1 group I member 3 (Homo sapiens) (UniProt Q14994); test: qHTS assay to identify small molecule agonists of the constitutive androstane receptor (CAR) signaling pathway (AID 1224839);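 further: HepG2 cells stably carrying human CAR and a CYP2B6 luciferase reporter; nearly all actives have a fitted effect of over 15% in size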
Outline: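 HepG2-CYP2B6-hCAR cells, 2500/well, 4 h pre-incubation; compounds 15 conc.; PK11195 0.75 uM final; 24 h, 37 C/5% CO2; ONE-Glo luciferase read.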

[9] = qHTS assay to identify small molecule antagonists of the estrogen related receptor signaling pathway with the pleiotropic PPARgamma coactivator (PGC) from Tox21 10K library - cell viability counter screen (AID 1224840; active means well fitted cell-killing curve with a large enough effect in the repeat runs, not every such curve was filed as active; further: nearly all actives have a fitted effect of over 40% in size)
Outline: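 Cell viability is measured by CellTiter-Fluor fluorescence in PGC/ERR cells that receive compounds after a 6-hour attachment period and are then incubated 17.5 hours at 37 C.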

[10] = target: Thyrotropin receptor (Homo sapiens) (UniProt P16473); test: qHTS assay to identify small molecule agonists of the thyroid stimulating hormone receptor (TSHR) signaling pathway (AID 1224843; calls by dose curve; further: nearly all actives have a fitted effect of over 45% in size)
Outline: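 A cell-based cAMP HTRF format was run in TSHR-transfected HEK293 cells, 800 per well. Treatment: 30 min, room temperature. Detection: 1 h with labelled cAMP and anti-cAMP cryptate. Concentration-response over 15 points, three replicates.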

[11] = qHTS assay to identify small molecule agonists of H2AX (AID 1224845; active means well fitted activation curve with a large enough effect in the signal ratio in the repeat runs, not every such curve was filed as active; the % refers to the signal ratio)
Outline: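 Phospho-H2AX Ser139 measured by HTRF (ex 320 nm; em 665 and 620 nm) after 24 hr antibody incubation. Compounds, 15 concentrations, 0.76% DMSO, were applied to CHO-K1 cells for 3hr at 37C before lysis.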

[12] = qHTS assay to identify small molecule agonists of the hypoxia (HIF-1) signaling pathway (AID 1224846; active means well fitted activation curve with a large enough effect in the signal ratio in the repeat runs, not every such curve was filed as active; the % refers to the signal ratio)
Outline: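 Agonist mode reporter screen. ME-180 cells stably expressing bla under HRE control received test compounds in DMSO for 17 hrs (37C, 5% CO2), and beta-lactamase activity was then detected with the CCF4-AM FRET substrate.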

[13] = qHTS assay to identify small molecule agonists of H2AX - cell viability counter screen (AID 1224847; calls by dose curve;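 further: wild-type CHO-K1 cells; top concentration of the series differs between compounds; nearly all actives have a fitted effect of over 30% in size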)
Outline: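 Cells plated first: CHO-K1, 1000 per well in 10% FBS medium, incubated overnight at 37C. Then 15-point compound titration added (final DMSO 0.76%) for 3 hr. Finally CellTiter-Glo added and luminescence read.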

[14] = qHTS RealTime-Glo MT Cell Viability Assay in HepG2 cells - 24 hour (AID 1224867); further: nearly all actives have a fitted effect of over 50% in size
Outline: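 qHTS, HepG2, 600 cells/well, RealTime-Glo (NanoLuc + prosubstrate) added with cells; 5 h preincubation; DMSO compound addition; 37 C; luminescence at 0/8/16/24/32/40 h.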

[15] = qHTS assay to identify small molecule antagonists of the estrogen related receptor signaling pathway with the pleiotropic PPARgamma coactivator (PGC) from Tox21 10K library (AID 1224841; call rule not given here; further: actives are mostly falling curves and most rising ones were filed inactive; nearly all actives have a fitted effect of over 50% in size)
Outline: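 Cells stably carrying the PGC/ERR reporter, seeded at 2,000 per well, received pin-transferred compounds 6 h post-plating. Exposure lasted 18 h at 37 C. Signal: One-Glo luminescence.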

[16] = qHTS assay to identify small molecule agonists of the estrogen related receptor signaling pathway with the pleiotropic PPARgamma coactivator (PGC) from Tox21 10K library (AID 1224842); further: nearly all actives have a fitted effect of over 15% in size
Outline: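 Luminescence from One-Glo (30 min, room temperature) measured after PGC/ERR cells had 18 h at 37 C with pinned compound (23 nL in DMSO). Cells had been seeded at 2,000 per well and pre-incubated 6 h.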

[17] = qHTS assay to identify small molecule agonists of the hypoxia (HIF-1) signaling pathway - cell viability counter screen (AID 1224844; calls by dose curve; further: nearly all actives have a fitted effect of over 50% in size)
Outline: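 Viability counter screen: HRE-bla ME-180 cells plated 5 hrs before compound addition, treated 17 hrs at 37C and 5% CO2, then CellTiter-Glo added after the FRET reporter read; luminescence after 30 min.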

[18] = qHTS assay to identify small molecule antagonists of the estrogen related receptor (ERR) signaling pathway from Tox21 library (AID 1224848); further: nearly all actives have a fitted effect of over 50% in size
Outline: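 ERR cell line, 2,000 cells/well. 6 h settle, then compound (DMSO) added; 18 h at 37 C; ONE-Glo luminescence after 30 min RT.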

[19] = qHTS assay to identify small molecule agonists of the estrogen related receptor (ERR) signaling pathway from Tox21 library (AID 1224849; calls by dose curve; further: nearly all actives have a fitted effect of over 15% in size); conditions: ERR reporter cell line, ONE-Glo luciferase, 18 h; at 92.4 µM (top of the series) unless noted
Outline: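 Quantitative HTS in agonist format: NTP ERR cell line, compounds transferred in DMSO after 6 h plating, 18 h incubation at 37 C, ONE-Glo luminescence endpoint.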

[20] = qHTS assay to identify small molecule antagonists of the constitutive androstane receptor (CAR) signaling pathway - cell viability counter screen (AID 1224837); further: nearly all actives have a fitted effect of over 45% in size
Outline: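 Cells are seeded, rested 4 hr at 37 C/5% CO2, dosed with compound (15-point series) and 50 nM CITCO, incubated a further 23 hr, and then CellTiter-Fluor reagent is added before fluorescence is read. The line is HepG2 with stable hCAR and CYP2B6-2.2kb.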
On the % scale 0 is the no-effect control and ±100 the full control effect.

Nuclear receptor subfamily 1 group I member 3 (Homo sapiens), sequence (Q14994 whole entry, looked up): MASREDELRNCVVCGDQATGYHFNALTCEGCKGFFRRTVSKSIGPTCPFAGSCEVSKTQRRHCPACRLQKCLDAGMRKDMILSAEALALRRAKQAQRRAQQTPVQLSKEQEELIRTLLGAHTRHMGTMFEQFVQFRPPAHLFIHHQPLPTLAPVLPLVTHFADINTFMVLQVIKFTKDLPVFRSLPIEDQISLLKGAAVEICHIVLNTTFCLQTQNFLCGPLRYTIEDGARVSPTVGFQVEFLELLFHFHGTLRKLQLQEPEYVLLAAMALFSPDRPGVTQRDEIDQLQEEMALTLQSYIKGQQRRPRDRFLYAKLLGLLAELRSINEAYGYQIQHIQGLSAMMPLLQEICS
Thyrotropin receptor (Homo sapiens), sequence (P16473 whole entry, looked up): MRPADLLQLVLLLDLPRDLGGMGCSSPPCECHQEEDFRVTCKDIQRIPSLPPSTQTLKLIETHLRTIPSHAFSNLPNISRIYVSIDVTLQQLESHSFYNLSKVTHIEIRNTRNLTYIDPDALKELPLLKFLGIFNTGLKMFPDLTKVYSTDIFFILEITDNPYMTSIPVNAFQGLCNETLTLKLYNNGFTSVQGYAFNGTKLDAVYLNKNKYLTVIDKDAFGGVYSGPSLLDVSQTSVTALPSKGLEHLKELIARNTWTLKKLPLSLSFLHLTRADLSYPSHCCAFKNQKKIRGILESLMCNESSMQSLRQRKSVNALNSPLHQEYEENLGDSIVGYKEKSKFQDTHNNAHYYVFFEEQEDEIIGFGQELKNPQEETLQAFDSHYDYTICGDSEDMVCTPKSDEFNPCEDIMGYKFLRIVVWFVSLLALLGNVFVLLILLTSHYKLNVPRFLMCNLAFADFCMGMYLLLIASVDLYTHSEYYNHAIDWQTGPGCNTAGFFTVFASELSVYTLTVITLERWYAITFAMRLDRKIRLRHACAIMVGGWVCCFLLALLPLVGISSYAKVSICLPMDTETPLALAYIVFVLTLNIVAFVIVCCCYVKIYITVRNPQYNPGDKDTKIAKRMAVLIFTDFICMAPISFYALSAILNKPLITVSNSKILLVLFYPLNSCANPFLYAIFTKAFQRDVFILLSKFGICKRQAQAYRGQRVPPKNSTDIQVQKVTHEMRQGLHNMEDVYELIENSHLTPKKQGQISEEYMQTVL
Luciferin 4-monooxygenase (Photinus pyralis), sequence (P08659 whole entry, looked up): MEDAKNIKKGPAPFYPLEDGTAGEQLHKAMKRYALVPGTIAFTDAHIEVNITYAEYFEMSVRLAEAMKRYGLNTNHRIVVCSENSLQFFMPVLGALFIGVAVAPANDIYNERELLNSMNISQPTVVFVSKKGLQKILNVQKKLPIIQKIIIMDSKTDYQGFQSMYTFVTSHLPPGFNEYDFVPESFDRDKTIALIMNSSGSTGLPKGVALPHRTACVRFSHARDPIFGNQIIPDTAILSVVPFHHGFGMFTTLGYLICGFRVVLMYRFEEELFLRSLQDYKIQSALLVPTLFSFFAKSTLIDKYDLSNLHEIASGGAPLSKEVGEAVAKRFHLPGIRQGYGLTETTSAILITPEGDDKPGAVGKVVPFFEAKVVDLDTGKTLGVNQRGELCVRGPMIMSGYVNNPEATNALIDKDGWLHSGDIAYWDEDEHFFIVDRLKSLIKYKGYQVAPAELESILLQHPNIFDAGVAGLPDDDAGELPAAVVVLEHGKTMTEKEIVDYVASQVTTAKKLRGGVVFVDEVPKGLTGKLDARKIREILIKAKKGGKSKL

CCCCCCCCS(=O)(=O)O
inactive: outcome [1] | outcome [2] | Potency [3] | outcome [4] | Potency [5] | outcome [6] | outcome [7] | Potency [8] | outcome [9] | Potency [10] | outcome [11] | outcome [12] | outcome [13] | outcome [14]

O=C(O)CCC(=O)Nc1ccc(S(=O)(=O)Nc2nccs2)cc1
inactive: outcome [1] | outcome [2] | Potency [3] | outcome [4] | Potency [5] | outcome [6] | outcome [7] | outcome [9] | Potency [15] | Potency [16] | outcome [17] | outcome [11] | outcome [13] | outcome [18] | activity change, positive = activation [19] 8.26% [at 42.5 µM] | outcome [14]

CC(C)C(=O)Nc1cccc(C2CN3CCSC3=N2)c1 (stereo not drawn)
inactive: outcome [1] | outcome [2] | Potency [3] | outcome [4] | Potency [5] | outcome [6] | outcome [20] | outcome [9] | Potency [10] | outcome [11] | outcome [12] | outcome [14]

Cc1ccc(O)c([N+](=O)[O-])c1
inactive: outcome [1] | outcome [2] | Potency [3] | outcome [4] | Potency [5] | outcome [6] | outcome [7] | Potency [8] | outcome [9] | Potency [15] | Potency [16] | outcome [17] | outcome [12] | outcome [13] | activity change, positive = activation [19] -16.2% | outcome [14]

C=C(C)C(=O)OCCOC1CC2CC1C1C=CCC21 (stereo not drawn)
inactive: outcome [1] | outcome [2] | Potency [3] | outcome [4] | Potency [5] | outcome [6] | outcome [7] | Potency [8] | outcome [9] | Potency [15] | Potency [16] | outcome [17] | outcome [11] | outcome [18] | outcome [14]

COCc1nnc(-c2ccc[n+]([O-])c2)n1-c1c(Cl)c(Cl)cc2[nH]c(=O)c(=O)[nH]c12
inactive: outcome [1] | outcome [2] | Potency [3] | outcome [4] | Potency [5] | outcome [6] | outcome [20] | outcome [9] | Potency [10] | outcome [17] | outcome [11] | outcome [13] | outcome [14]

Nc1ccc(C(=O)NCC(=O)O)cc1
inactive: outcome [1] | outcome [2] | Potency [3] | outcome [4] | Potency [5] | outcome [6] | outcome [20] | outcome [9] | outcome [17] | outcome [11] | outcome [13] | outcome [14]

CC1(C)S[C@@H]2[C@H](NC(=O)Cc3ccccc3)C(=O)N2[C@H]1C(=O)O (tested in a mixture with another compound)
inactive: outcome [1] | outcome [2] | Potency [3] | outcome [4] | Potency [5] | outcome [6] | outcome [7] | outcome [9] | Potency [10] | outcome [17] | outcome [11] | outcome [13] | outcome [14]

O=C1CCCc2c(O)cccc21
inactive: outcome [1] | outcome [2] | Potency [3] | outcome [4] | Potency [5] | outcome [6] | outcome [7] | Potency [8] | outcome [9] | Potency [16] | outcome [17] | outcome [11] | outcome [12] | outcome [13] | outcome [18] | activity change, positive = activation [19] 0.0223% [at 42.5 µM] | outcome [14]
